The values below come from PubChem BioAssay AID504444 (National Center for Advancing Translational Sciences (NCATS), 2011).

In all, about 360,000 compounds went through this assay and about 7,500 (2.1%) were called active. About 20% were inconclusive and are not listed. Only a selection was taken, and actives are over-represented in it overall. Unmarked numbers belong to inactive results. The call rests on the fitted dose curve; in most records, active means well fitted inhibition curve with a large enough effect; inconclusive means small, poorly fitted or top-dose-only effect, or effect the other way; inactive means flat fitted curve, though single readings scatter.
On the % scale 0 is the no-effect control and ±100 the full control effect; potency means the concentration at half of the fitted maximal effect.

The nature of this assay: Nrf2 qHTS screen for inhibitors. Further: nearly all actives have a fitted effect of over 60% in size. The conditions noted are these: A549 ARE-Fluc reporter, luciferase luminescence, 18-24 h; series mostly up to 46 µM; activity change, negative = inhibition: at the top concentration. The text has this: NIH Molecular Libraries Probe Production Network [MLPCN]
NIH Chemical Genomics Center [NCGC]
Assay Provider: Shyam Biswal, Johns Hopkins University
Nrf2 is a transcription factor that maintains cellular redox homoestasis and protects cells from xenobiotics. Nrf2 binds to the antioxidant response element (ARE) to induce gene expression of a broad spectrum of genes that encode for antioxidants. […] Finding a small molecule that act as an inhibitor of Nrf2 function would represent a novel therapeutic target that could lead to improvement in survival of patients undergoing chemo- and/or radio- therapy.
This is the Nrf2 activity measured in the luminescent read.
1. Shibata, T., et al., Genetic Alteration of Keap1 Confers Constitutive Nrf2 Activation and Resistance to Chemotherapy in Gallbladder Cancer. Gastroenterology, 2008.
2. Sjoblom, T., et al., The consensus coding sequences of human breast and colorectal cancers. Science, 2006. 314(5797): p. 268-74.
NCGC Assay Protocol Summary:
A concentration-response assay was performed with A549 ARE_Fluc cells which are suspended in 5% FBS OPTI-MEM. Five uL were dispensed into 1536-well white TC-treated plate using the Kalypsys dispenser to achieve a density of 5000 cells/well in all columns except column 1. The plate is incubated at 37deg C at 5% CO2 for 2 hours before 23 nL of compounds are added with the Kalypsys pin tool equipped with a 1,536-pin array containing 10-nL slotted pins (FP1S10, 0.457-mm diameter, 50.8 mm long; V&P Scientific). The control compounds Budesonide and Staurosporine are both added at a concentration of 2mM and Budesonide is also added as a 1:10 titration, starting at 200uM, to achieve dose-response. After an 18-24 hour incubation at 37deg C at 5% CO2, 5ul of medium is added to column 1. Afterwards 1ul of 5x of CellTiter-Fluor (Promega) is added to every well. The plate is then incubated at 37deg C at 5% CO2 for 30 minutes before they are read on the ViewLux (Perkin Elmer) for a fluorescent read Ex=405(10)/Em=525(10) for a 3 second exposure, 2x binning, and high gain. Then 3 uL of 3x BugLite is dispensed into all wells and the plate is incubated at ambient room temperature for 15 minutes. Afterwards another ViewLux read is performed using the clear filter to get a luminescent read with the settings of 40 second exposure, 2x binning, and high gain. Cytotoxicity is assessed through the first fluorescent read and then biochemical activity against Nrf2 is measured in the luminescent read.
(In general: In qHTS, concentration-response curves come from the screen itself.)
With `O=c1c2c(-c3ccccc3)ccnc2[nH]n1-c1ccccc1`, the “activity change, negative = inhibition” value was -2.93%.
Consider `Cc1cc(=O)n2[nH]c(-c3cccc(Cl)c3)cc2n1`, for which the “activity change, negative = inhibition” value is 7.12%.
For the compound `COc1ccc(-c2cc(C(F)(F)F)n3nc(-c4ccccc4)cc3n2)cc1OC`, the “activity change, negative = inhibition” value is -2.55%.
On the same count and under the same terms, as for `O=C(c1ccco1)N(Cc1cccs1)c1ccc(O)cc1`, the figure is -5.51%; as for `CC(C)Cn1c(-c2ccc(S(=O)(=O)N3CCOCC3)cc2)csc1=Nc1cc(Cl)ccc1Cl`, -3.88%; as for `CCCCNC(=O)c1ccc2c(c1)NC(=O)C(C(C)C)N2` (stereo not drawn), -6.85%.
Turning to `Cc1ccc(-c2csc(NC(=O)c3cnccn3)n2)cc1C`, the “activity change, negative = inhibition” value was 15.5%.
Still for that read-out and setting: the value for `Cc1ccc(C(=O)CSc2nc(-c3ccccc3)nc3c2CCCC3)c(C)c1` was -6.25%; that for `Cc1ccc(CSc2nc3[nH]ncc3c(=O)[nH]2)cc1` was 2.03%.
On to `C=CCC[C@@H](Cc1ccc(F)cc1)C(=O)O[C@H](CNC(=O)[C@H](CC=C)CC(=O)N(CCO)Cc1ccccc1)c1ccccc1`, for which the Potency is 18.4 µM (active).
As for `O=C1NC[C@@H](c2ccccc2)OC(=O)[C@H](Cc2ccc(F)cc2)CC/C=C/C[C@H]1CC(=O)N(CCO)Cc1ccccc1`, the “activity change, negative = inhibition” value is -7.42%.
The same measure, in the same setting: as for `O=C(Nc1nnc(S(=O)(=O)N2CCCc3ccccc32)s1)c1cccc(F)c1`, the figure is 6.53%.
With `O=C1c2ccccc2C(=O)N1c1ccc(S(=O)(=O)N2CCOCC2)c2ccccc12`, the “activity change, negative = inhibition” value was -9.07%.
Same read-out and setting: the value for `O=C(Cn1cnc2c(OCc3ccccc3)ncnc21)NCc1nc2ccccc2[nH]1` was 4.45%; that for `O=C1C=C(c2cccc(Cl)c2)C[C@@H](c2ccc(F)cc2)C1` was -1.21%; that for `COc1ccc(N2CCN(C3=NS(=O)(=O)C(c4cccc(Br)c4)=C3C)CC2)cc1` was 2.1%.
On the same count and under the same terms, as for `O=C(CCc1ccccc1)NNC(=O)c1ccc(Br)cc1`, the figure is 3.41%.
Still for that read-out and setting: the value for `Cc1onc(-c2c(Cl)cccc2Cl)c1C(=O)NNC(=O)c1c(-c2c(Cl)cccc2Cl)noc1C` was -4.18%.
On to `CN(C)CCCN(C(=O)c1ccc(S(=O)(=O)N2CCCCCC2)cc1)c1nc2ccc(Br)cc2s1`, for which the Potency is 25.9 µM (active).
Consider `CCn1cc(C(=O)N2CCN(c3cc(C)ccc3C)CC2)c(=O)c2cc(S(=O)(=O)N(C)C3CCCCC3)ccc21`, for which the Potency was 23.1 µM (active).
Turning to `CC(C)(C)OC(=O)N1CCC(C(=O)Nc2cccc(C(=O)NCCc3ccccc3)c2)CC1`, the “activity change, negative = inhibition” value is -0.0845%.
The same measure, in the same setting: as for `Cc1ccc(C(=O)NC2CCN(C#N)CC2)cc1`, the figure is 7.04%.
For the compound `CCc1cc2c(NC(Cc3ccccc3)C(=O)O)ncnc2s1` (stereo not drawn), the “activity change, negative = inhibition” value was -4.74%.
Still for that read-out and setting: as for `CCOC(=O)C1CCCN(C(=O)c2ccc3c(c2)sc2nc(-c4ccc(CC)cc4)cn23)C1` (stereo not drawn), the figure is -9.95%; as for `Cc1ccc(C(=O)OCC(=O)N2CCCCCC2)cc1S(=O)(=O)N1CCOCC1`, 8.03%; as for `O=C(O)CC/C(=N\NC(=O)c1ccc(F)cc1)c1ccc(Br)cc1`, 7.74%.
On to `CCOc1ccc(NC(=O)CCC(=O)N/N=C/c2ccc([N+](=O)[O-])s2)cc1`, for which the “activity change, negative = inhibition” value is -11.9%.
Still for that read-out and setting: the value for `O=C(NCc1ccccc1CN1CCCC1)C1CCN(S(=O)(=O)c2ccc(Cl)cc2)CC1` was 13.4%.
As for `COCc1cc(=O)n2[nH]c(C)c(-c3ccccc3)c2n1`, the “activity change, negative = inhibition” value was -21.7%.
Turning to `COc1cccc2c(C)c(C(=O)O)[nH]c12`, the Potency was 20.6 µM (active).
As to `CCC1(C)Cc2c(sc3nc(SC)[nH]c(=O)c23)CO1` (stereo not drawn), the “activity change, negative = inhibition” value was -5.53%.
As for `COc1cccc(C(=O)NC2CCN(C#N)CC2)c1`, the Potency result is “inactive”.
On the same count and under the same terms, the value for `OCCCNc1nccc(-c2cc(Nc3cccc(Cl)c3)ncn2)n1` was 2.06 µM (active).
For `CC1CCCC(NC(=O)c2cc(S(=O)(=O)N3CCCCC3)ccc2Cl)C1C` (stereo not drawn), the “activity change, negative = inhibition” value is 12.3%.
In the case of `COc1ccccc1-c1cc(C(F)(F)F)nc(S(=O)(=O)CCCC(=O)Nc2ccc(F)cc2F)n1`, the activity change, negative = inhibition was 10.4% [at 9.27 µM].
Regarding `Cc1oc2c(c1C(=O)N1CCOCC1)C(=O)c1ccccc1C2=O`, the Potency was 16.4 µM (active).
Take `Brc1c(CSc2nncc3ccccc23)nc2ccccn12`: the Potency was 8.2 µM (active).
For `Cc1nc(N2CCN(c3ccccn3)CC2)c2c(C)c(C(=O)Nc3ccc(F)c(Cl)c3)sc2n1`, the Potency was 16.4 µM (active).
`Cc1ccccc1N1CC(C(=O)Nc2ccc(S(=O)(=O)N3CCCC3)cc2)CC1=O` (stereo not drawn): the “activity change, negative = inhibition” value was -16.1%.
Same read-out and setting: as for `NC(=S)NN=C1CCCC(C(F)(F)F)C1` (stereo not drawn), the figure is 0.985%.
Turning to `O=C(Nc1ccncc1)c1c(F)cccc1F`, the Potency was 9.2 µM (active).
For `O=C(NCc1cccnc1)C(=O)NCC(c1cccnc1)N1CCN(c2ccccc2)CC1` (stereo not drawn), the “activity change, negative = inhibition” value was 2.8%.
Still for that read-out and setting: as for `Cc1ccccc1C(=O)Nc1cc(C)c(O)c(-c2nc3ccccc3o2)c1`, the figure is 6.96%; as for `CC(C)(C)C(=O)Nc1cccc(-c2ccc[nH]2)n1`, 12.1%.
Same read-out and setting: as for `O=[S+]([O-])(c1ccc2c(c1)OCCO2)N1CCN([S+](=O)([O-])c2c(Cl)cc(Cl)cc2Br)CC1`, the figure is 4.14%.
As for `COc1ccccc1NC(=O)c1sc2nc(C)c(C(=O)Nc3ccc(Cl)cc3)c(-c3ccc(Br)cc3)c2c1N`, the activity change, negative = inhibition was 6.36% [at 9.27 µM].
On the same count and under the same terms, as for `O=C(CN1CCCSc2ccccc21)N1CCN(S(=O)(=O)c2ccccc2)CC1`, the figure is -12.5%; as for `CCOc1ccc(CNC(=O)C2CCN(c3nnc(-n4cccc4CNc4ccc(C)cc4)s3)CC2)cc1OC`, -8.96%.
